HP1b binding inh: inhibitors of HP1-beta chromodomain binding to methylated histone tails | P83916 | AlphaScreen HP1-beta / biotin-H3K9me3 peptide binding | Potency, µM (highest dose often 114 µM), inactives show at the top dose activity change, negative = inhibition, actives largely listed as inhibitors | 0.56% of 390,000 active; also: nearly all actives have a fitted effect of over 70% in size
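HP1-beta protein (50 nM final) preincubated 30 min at room temperature with biotinylated H3(1-18)K9me3 peptide (50 nM) in PBS pH 7.4, 0.01% Tween-20, then compound added for 30 min. AlphaScreen streptavidin donor/nickel chelate acceptor beads (10 ug/mL final), 30 min dark, luminescence read.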
TDP1 inh: TDP1 (human) enzyme inhibition; Q9NUW8; recombinant TDP1, AlphaScreen DNA substrate cleavage; Potency, µM (titrated, usually from 130 µM), without a hit: top-dose activity change, negative = inhibition, usual class: inhibitors; 0.28% of 350,000 active; AID 485290; also: % is scaled to controls: 0 for no effect and ±100 for the full control effect; nearly all actives have a fitted effect of over 40% in size
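E. coli-derived human Tdp1, 1 nM final. Cpd preinc 15 min RT; substrate 15 nM final, 5 min RT; AS bead mix 10 ug/ml final, 10 min RT. Signal loss = tyrosine-FITC cleavage. No-enzyme wells = max signal.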
Sfp PPTase inh: inhibitors of Bacillus subtilis Sfp phosphopantetheinyl transferase; Q9F4F7; Biochemical Sfp PPTase activity, qHTS; Potency, µM, for the others: largest response in the series, negative = inhibition, usual class: inhibitors; 3.5% of 310,000 active; AID 1490;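 also: the enzyme is Sfp with the accession as filed and its product quenches rhodamine fluorescence; 0% = enzyme reaction without inhibitor and -100% = no enzyme wells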
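Step 1, compound plus 15 nM Sfp-PPTase, 15 min, room temperature. Step 2, add rhodamine-CoA (5 uM) and BHQ-2-YbbR (12.5 uM). Step 3, read 525/598 nm fluorescence at 0 and 30 min.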
G9a inh: inhibitors of human histone lysine methyltransferase G9a; Q96KQ7; G9a H3K9 monomethylation, AlphaScreen, 2 h; Potency, µM (doses to about 102 µM), without a hit: top-dose activity, negative = inhibition, hits mostly inhibitors; 8.8% of 350,000 active; also: % is scaled to controls: 0 for no effect and ±100 for the full control effect; nearly all actives have a fitted effect of over 75% in size
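G9a (20 nM) was preincubated 15 min with compound, then reacted 2 h at room temperature with 500 nM biotin-H3K9 peptide and 20 µM SAM. Monomethyl-H3K9 detected by AlphaScreen using anti-H3K9me1 antibody.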
BAZ2B inh: BAZ2B (human) inhibition; Q9UIF8; Potency, µM (highest dose often 114 µM), without a hit: at the highest dose activity change, negative = inhibition, most hits filed as inhibitors; 4.4% of 360,000 active; AID 504333; AlphaScreen BAZ2B-H3K14Ac peptide displacement; also: % is scaled to controls: 0 for no effect and ±100 for the full control effect; nearly all actives have a fitted effect of over 60% in size
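AlphaScreen luminescence quantifies BAZ2B engagement of H3K14Ac peptide; the protein and biotinylated peptide are both at 50 nM final, buffer PBS pH 7.4 with 0.01% Tween-20, all steps at room temperature.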
JMJD2A Tudor: blocks the human JMJD2A Tudor domain. O75164. AlphaScreen JMJD2A-Tudor / H3K4me3 peptide binding. Potency, µM (top dose mostly 114 µM), for inactives: at the top dose activity change, negative = inhibition, usual class: inhibitors. 4.4% of 390,000 active. AID 504339; also: % is scaled to controls: 0 for no effect and ±100 for the full control effect; nearly all actives have a fitted effect of over 50% in size
The depositor's hits bear a star; ? = inconclusive; . = no result given; [ ] = remark or other dose. In the library only some 12% were active in any assay of this set; here they are far more common. Calls follow the shape of the dose curve; as a rule, active = well fitted curve in the direction sought with a large enough effect; inconclusive = small, poorly fitted or top-dose-only effect, or another doubt; inactive = no such curve, though single readings can be large; an effect the other way counts as inactive or inconclusive. Potency is read from the fitted curve at half-maximal effect.

SMILES	HP1b binding inh	TDP1 inh	Sfp PPTase inh	G9a inh	BAZ2B inh	JMJD2A Tudor
CC(C)(C)c1ccc(C(=O)NNc2ccc(F)cc2F)cc1	-2%	.	5%	22µM*	-37%	89µM*
Cc1c(NC(=O)COC(=O)CCc2c[nH]c3ccccc23)c(=O)n(-c2ccccc2)n1C	12%	0%	9%	14%[0.501 µM]	-15%	-10%
COc1ccc(-c2ccc(CCC(=O)O)n2-c2ccc(Cl)cc2C)cc1	2%	.	.	?	?	?
COc1ccc(Br)cc1C1NC(c2ccc3c(c2)OCO3)=CC(c2ccccc2O)N1 (centres undefined)	8%[57 µM]	2%	.	.	.	-24%[57.1 µM]
O=C(O)CCCNc1cc(N2CCN(C3CCCCC3)CC2)c2noc3c2c1C(=O)c1ccccc1-3	22µM*	-6%	.	16µM*	32µM*	35µM*
C=CC[n+]1c(C)csc1Nc1cccc(Br)c1	?	8%	-16%	32µM*	.	?
CCN1C(=O)[C@H]2[C@@H](c3ccc(-c4ccc(OC)cc4)c(OC)c3)N[C@@](Cc3ccccc3)(C(=O)OC)[C@H]2C1=O	17%	-7%	.	.	.	-22%
CN1CCCN(C(=O)c2ccc(Cl)c(S(=O)(=O)N(C)c3ccccc3)c2)CC1	28%	4%	9%	50µM*	0%	-13%
Cc1ccccc1CNC(=O)C1CCC(=O)N(C2CCCCCC2)C1 (centres undefined)	12%	1%	12%	56%	6%	-8%
Cc1ccc(Cl)cc1-n1c(=O)c2sc3ccccc3c2n(CC(=O)NC2CCCC2)c1=O	41%	4%	.	-28%[59 µM]	-2%	-10%
Cc1ccccc1N(C)C1=N[S+](=O)([O-])c2ccccc21	.	1%	.	.	.	-20%
O=C(NCCCNCCCNC(=O)c1ccc(/C=N/O)nc1)c1ccc(/C=N/O)nc1	45%	3%	14µM*	.	1.4µM*	5.6µM*
COc1ccc(C(=O)N/C(=C\c2ccccc2)C(=O)Nc2ccccc2C(=O)O)cc1	18%	.	.	.	.	-5%
O=C(Nc1c(Cl)cc([N+](=O)[O-])cc1Cl)c1cc(Cl)ccc1O	0%	4%	.	.	.	?
CC(=O)c1c(C)[nH]c(C(=O)OCC(=O)N2CCN(S(=O)(=O)c3ccc(C)cc3)CC2)c1C	5%	2%	.	1%[12.7 µM]	50µM*	-11%
Cc1cc(C)n2nc(-c3ccsc3-n3c(C)ccc3C)cc2n1	-7%	-2%	50µM*	50µM*	-36%	?
Cc1c(Cl)c(-c2n[nH]c(=S)n2-c2ccccc2)nn1C	28%	-1%	?	8.9µM*	2%	4.5µM*
O=C(CCN1C(=O)/C(=C/c2ccccc2F)SC1=S)Nc1cccnc1	-6%	2%	1%	.	1.1µM*	?
O=C1Nc2ccccc2/C1=N/N=C/c1cccc(O)c1	-29%	11%	-7%	.	-15%	?
COc1ccc(NC(=S)Nc2ccc(C)c(S(=O)(=O)N3CCCCC3)c2)cc1	.	1%	-4%	-31%[59 µM]	-29%	.
COCC(C)NC(=O)c1ccc2c(c1)S(=O)(=O)c1ccccc1C2=O (centres undefined)	40%	5%	12%	10%	-21%	4%
Cc1nc(SCC(=O)NC2CCS(=O)(=O)C2)c2c3c(sc2n1)CCCC3 (centres undefined)	20%	-6%[0.505 µM]	.	50µM*	4%	-11%
CC(=O)N/N=C/c1c(C)[nH]n(-c2ccccc2)c1=O	24%	8%	15%	-3%	79µM*	50µM*
CC1(C)CC(=O)C(N=Nc2cccnc2)=C(O)C1	4%	0%	-20%	?	-6%	35µM*
CCOc1ccc(C(CC(=O)Nc2cc(C)c(Cl)cc2OC)N2Cc3ccccc3C2=O)cc1OC (centres undefined)	21%	3%	.	?	?	-19%
SMILES	HP1b binding inh	TDP1 inh	Sfp PPTase inh	G9a inh	BAZ2B inh	JMJD2A Tudor
COc1ccc(C)cc1Nc1n[n+](-c2ccccc2)c(-c2c(OC)ccc3ccccc23)s1	-16%	10%	.	21%[2.33 µM]	?	?
Cc1ccc(C(=O)O)cc1-n1c(C)ccc1-c1ccccc1	-5%	-3%[12.3 µM]	.	?	?	-31%
CCC(C)NC(=O)c1ccc2c(c1)S(=O)(=O)c1ccccc1C2=O (centres undefined)	22%	-1%	1%	20µM*	-34%	-13%
CC1(C)OC2CC3C4CC(F)C5=CC(=O)C=C[C@@]5(C)[C@@]4(F)C(O)C[C@@]3(C)[C@]2(C(=O)CO)O1 (some centres undefined)	.	18%	17%	-12%[2.33 µM]	.	.
Cc1[nH]c2ccc(C(=O)N3CCCC3)cc2c1C	29%	4%	2%	-36%	-20%[57.1 µM]	-10%
O=C(CN1CCN(S(=O)(=O)N2CCCCC2)CC1)Nc1ccc(Cl)c(Cl)c1	51%	.	0%	-10%[59 µM]	17%	8%
CCOC(=O)c1sc(/N=C/c2ccc(O)cc2O)cc1C	0%	1%	0%	22µM*	-36%	?
COc1ccc(-n2ncc3c(NCc4ccccn4)ncnc32)cc1	11%	1%	-24%	-27%[59 µM]	?	14µM*
Cc1c(NC(=O)COC(=O)/C=C/c2ccccc2Br)c(=O)n(-c2ccccc2)n1C	42%	0%	.	-4%[0.501 µM]	-17%	4%
CC1C/C(=N\NC(=O)c2ccc([N+](=O)[O-])cc2)CC(C)(C)C1 (centres undefined)	27%	.	79µM*	33%[12.7 µM]	-3%	-16%
COc1ccc(-c2cn3c(n2)sc2cc(C(=O)Nc4c(C)cccc4C)ccc23)cc1	22%	-4%	.	-35%[59 µM]	?	-18%
COCCn1c(N)c(N(Cc2ccccc2)C(=O)c2cc(=O)[nH]c3ccccc23)c(=O)[nH]c1=O	13%	-3%	.	.	.	-10%
COC(=O)c1ccccc1NC(=S)NC(=O)C1CC1	25%	0%	-2%	50µM*	?	-12%
O=C(CCCSCCCC(=O)NN=Cc1ccccc1)NN=Cc1ccccc1	-3%	.	.	.	.	-21%
Cc1cc(-c2nnco2)c(C)n1-c1ccc(F)cc1	-15%	4%	11%	-5%[59 µM]	-32%	?
Cc1ccc2c(c1)N(CC(=O)NCCCN1CC(C)CC(C)C1)C(=O)c1cccnc1O2 (centres undefined)	35%	.	9%	16%	6%	1%
Cc1[nH]c2ccc(C(=O)N3CCN(c4cccc(Cl)c4)CC3)cc2c1C	-5%	10%	-1%	40µM*	?	?
O=C(O)c1cccc(Nc2c3ccccc3nc3ccccc23)c1	21%	6%	2%	.	21%	-14%
COc1ccc(/C=C2/CSC/C(=C/c3ccc(OC)c(OC)c3)C2=O)cc1OC	10%	.	.	.	.	-13%
C=CCN1C(=CCO)[C@H]2C[C@H]3[C@@H]1CC[C@@]31c3ccccc3N3C=C4[C@@H]5N(/C=C/2[C@H]31)c1ccccc1[C@]51CC[C@H]2[C@H]1C[C@@H]4/C(=C/CO)N2CC=C	.	4%[56.1 µM]	25%	34%[21.5 µM]	.	.
Cc1cc(C)cc(NC(=O)c2cc(CN3CCCC3)on2)c1	-17%	6%	.	-6%[59 µM]	-22%	-33%

From PubChem BioAssay
